Results published in PMC5540273 (PLoS ONE, 2017).
Where “and” joins values, the source holds several entries; their conditions need not be identical. Equal entries are not always repeated. Where two headings read alike, the source gives them in different places.

Tests used:
HIPK2 = settings: concentration: 1 μM, replicates: in singlicate, n = 1
HIPK3 = settings: concentration: 1 μM, replicates: in singlicate, n = 1
HIPK4 = settings: concentration: 1 μM, replicates: in singlicate, n = 1
HPK1 = settings: concentration: 1 μM, replicates: in singlicate, n = 1
HUNK = settings: concentration: 1 μM, replicates: in singlicate, n = 1
ICK = settings: concentration: 1 μM, replicates: in singlicate, n = 1
IGF1R = settings: concentration: 1 μM, replicates: in singlicate; n = 1
IKK-alpha = system: T1, IKK-alpha; settings: concentration: 1 μM, replicates: in singlicate, n = 1
T1 construct: gene CHUK

IKK-beta = system: T2, IKK-beta; settings: concentration: 1 μM, replicates: in singlicate; n = 1
T2 construct: gene IKBKB

IKK-epsilon = system: T3, IKK-epsilon; settings: concentration: 1 μM, replicates: in singlicate, n = 1
T3 construct: gene IKBKE
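Further: KINOMEscan kinase panel screen.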

SMILES: Fc1cccc(COc2ccc(Nc3ncnc4nn5ccccc5c34)cc2Cl)c1 [GW689066]
- %Inh (HIPK2): 0%
- %Inh (HIPK3): 0%
- %Inh (HIPK4): 0%
- %Inh (HPK1): 22%
- %Inh (HUNK): 28%
- %Inh (ICK): 0%
- %Inh (IGF1R): 0%
- %Inh (IKK-alpha): 11%
- %Inh (IKK-beta): 0%
- %Inh (IKK-epsilon): 0%

SMILES: Cn1ccc2ncnc(Oc3ccc(NC(=O)Nc4cccnc4)c(Cl)c3)c21
- %Inh (HIPK2): 4%
- %Inh (HIPK3): 0%
- %Inh (HIPK4): 6%
- %Inh (HPK1): 11%
- %Inh (HUNK): 24%
- %Inh (ICK): 0%
- %Inh (IGF1R): 16%
- %Inh (IKK-alpha): 13%
- %Inh (IKK-beta): 10%
- %Inh (IKK-epsilon): 0%

SMILES: Oc1ccc2ncnc(Nc3ccc(OCc4ccccc4)cc3)c2c1 [GI262866]
- %Inh (HIPK2): 58%
- %Inh (HIPK3): 6%
- %Inh (HIPK4): 0%
- %Inh (HPK1): 41%
- %Inh (HUNK): 8%
- %Inh (ICK): 7%
- %Inh (IGF1R): 0%
- %Inh (IKK-alpha): 7%
- %Inh (IKK-beta): 16%
- %Inh (IKK-epsilon): 0%

SMILES: C[C@H]1CC[C@@H](C(=O)Nc2ccccc2)CN1c1cc(-c2ccc3c(N)n[nH]c3c2)nc(N)n1 [GSK2283293]
- %Inh (HIPK2): 0%
- %Inh (HIPK3): 0%
- %Inh (HIPK4): 0%
- %Inh (HPK1): 37%
- %Inh (HUNK): 0%
- %Inh (ICK): 0%
- %Inh (IGF1R): 15%
- %Inh (IKK-alpha): 7%
- %Inh (IKK-beta): 0%
- %Inh (IKK-epsilon): 8%

SMILES: COc1ccc(-c2nc3n(c2-c2ccncc2)CCC3)cc1 [SKF-104493]
- %Inh (HIPK2; 1 µM): 11% and 0%
- %Inh (HIPK3; 1 µM): 0% and 17%
- %Inh (HIPK4; 1 µM): 2% and 0%
- %Inh (HPK1; 1 µM): 17% and 0%
- %Inh (HUNK; 1 µM): 35% and 0%
- %Inh (ICK; 1 µM): 32% and 10%
- %Inh (IGF1R): 0%
- %Inh (IKK-alpha; 1 µM): 1% and 0%
- %Inh (IKK-beta): 0%
- %Inh (IKK-epsilon; 1 µM): 0% and 20%
